Values without a mark were called inactive.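 How the source made its calls: active means inhibition above 40% at one or more tested concentrations in the dose response counterscreen; inactive means inhibition below 40% at every dose tested.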
Assay: nmpC-GFP expression in S. Typhimurium, late-stage follow-up, counter-screen for PhoP regulon inhibitor project, synthesized compounds, set 5 (AID 463175)
Details: S. Typhimurium non-PhoP-regulated nmpC promoter-GFP fluorescence (growth counterscreen), 4 h; series mostly up to 150 µM; inhibition: at the top concentration

Row | Structure (SMILES) | inhibition
1 | Clc1ccc(C2Sc3ccccc3N=C3c4ccccc4CC32)cc1 (stereo unspecified) | 1.17%
2 | O=C1C2=C(Nc3ccccc3SC2c2cccnc2)c2ccccc21 (stereo unspecified) | 9.45%
3 | Cc1ccc(C2Sc3ccccc3N=C3c4ccccc4CC32)cc1 (stereo unspecified) | 12.7%
4 | O=C1C2=C(Nc3ccccc3SC2c2ccc(Cl)cc2)c2ccccc21 (stereo unspecified) | 32.2%
5 | COc1cccc(NC(=O)N2CCCN(Cc3ccccc3F)C2)c1 | 24.9%
6 | O=C1C2=C(Nc3ccccc3SC2c2cccc(Br)c2)c2ccccc21 (stereo unspecified) | 14.8%

— PubChem BioAssay AID463175 (Southern Research Specialized Biocontainment Screening …, 2010)
